# PubChem BioAssay (NCATS)
# Results filed as inconclusive are left out. Entries that show only a call come without a potency. Calls of active or inactive are those of the source. Calls follow the shape of the dose curve; as a rule, active = well fitted inhibition curve with a large enough effect; inconclusive = small, poorly fitted or top-dose-only effect; inactive = flat fitted curve, though single readings scatter.
# Molecular target: Calcium and integrin-binding protein 1 (Homo sapiens) (UniProt Q99828)
# Sequence (Q99828 whole entry, looked up): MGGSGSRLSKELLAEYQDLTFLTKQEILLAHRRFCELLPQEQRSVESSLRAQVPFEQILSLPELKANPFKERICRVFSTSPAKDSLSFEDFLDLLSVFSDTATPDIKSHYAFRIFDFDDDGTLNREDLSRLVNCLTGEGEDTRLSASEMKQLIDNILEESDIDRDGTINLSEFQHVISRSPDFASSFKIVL
# Assay: Primary qHTS for Identification of Calcium Integrin Binding Protein 1 (CIB1) Competitor (AID 1508620); also: top concentration of the series differs between compounds
# Conditions: CIB1-GST / FITC-alphaIIb peptide fluorescence polarization; series mostly up to 114 µM
# Outline: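 Fluorescence polarization competition: GST-tagged CIB1 (1 uM final) preincubated with compound 15 min at room temperature, then FITC-labelled alphaIIb peptide (100 nM final) added. After 15 min at room temperature, polarization read at Ex 480/Em 540.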
row,Structure (SMILES),Potency
1,O=C(NCCc1nc2ccccc2[nH]1)C1CCCCC1,inactive
2,COc1ccc(C2Nc3ccccc3C(=O)N2Cc2ccc(C)o2)cc1COc1c(C)cccc1C (centres undefined),inactive
3,Cc1cccc(-n2cnc3cc(C(=O)N4CCCC4)ccc32)c1,inactive
4,NC(=O)c1ccc(-c2noc(-c3cccc(Cl)c3)n2)cc1,inactive
5,Cc1cc(C)n2ncc(C(=O)NC(C)C)c2n1,inactive
6,O=S(=O)(Nc1nc(-c2ccccc2C(F)(F)F)nc2ccccc12)c1ccc(-c2ccnc(C(F)(F)F)c2)cc1,inactive
7,O=C(Nc1ncc(Cc2ccc(C(F)(F)F)cc2)s1)c1ccc(-c2ccccc2[N+](=O)[O-])o1,inactive
8,Cc1c(Br)cc(F)c([S+](=O)([O-])N2CCN([S+](=O)([O-])c3ccc4c(c3)OCCO4)CC2)c1F,inactive
9,O=C(Nc1cncc(NC(=O)c2cccs2)c1)c1cccs1,inactive
10,CCN1CCN(C(=O)CCN(CC(C)C)c2nc(-c3cccs3)nc3ccccc23)CC1,inactive
11,O=C(Nc1ccc(-c2nc3ccccc3[nH]2)cc1)Nc1ccc2c(c1)CCCO2,inactive
12,c1nc(NCc2ccoc2)c2cc(-c3ccc4c(c3)OCO4)ccc2n1,inactive
13,COc1ccc(C2=Nn3c(nnc3-c3ccccc3OC)SC2)cc1,inactive
14,O=C(O)c1cccc(-c2noc(-c3cccc(Cl)c3)n2)c1,inactive
15,Cc1ccc(Nc2nc(C#N)nc(NC3CCCC3)n2)cc1,inactive
16,Cc1ccc(-c2nccc(=O)n2CC(=O)NCCc2ccccc2)cc1,inactive
17,O=C(Nc1ccccn1)c1sc2ccccc2c1Cl,inactive
18,CC(C)(C)CNc1nc(C#N)nc(Nc2ccccc2)n1,inactive
19,CC1=C(C(=O)NC2CCCCC2)C(c2ccccc2Br)N=C(Nc2nc3ccccc3o2)N1 (centres undefined),inactive
20,N/C(=N\c1nnc(-c2ccncc2)s1)Nc1ccc(F)c(C(F)(F)F)c1,inactive

row,Structure (SMILES),Potency
1,N#Cc1nc(NCC(F)F)c2ncn(-c3cccc(Cl)c3)c2n1,inactive
2,O=C1CCCC2=C1C1(CCCC1)N=C(Nc1nc3ccccc3n1Cc1ccccc1)N2,inactive
3,Cc1c(P(=S)(c2ccccc2)c2ccccc2)c2ccccc2n1CCCc1ccccc1,inactive
4,O=C(Nc1cc(C(F)(F)F)ccc1Cl)C(O)Cc1ccccc1 (centres undefined),inactive
5,COc1cccc(CNc2ccc([S+](=O)([O-])Nc3cc4ccccc4s3)cc2)c1O,inactive
6,c1nc(NCCCN2CCOCC2)c2cc(-c3ccc4c(c3)OCO4)ccc2n1,inactive
7,NC(=O)C1CCN(c2nc(-c3ccc(Oc4ccccc4)cc3)cs2)CC1,inactive
8,CC(=O)Nc1sc2c(c1-c1ccc3[nH]ccc3c1)CCNC2,inactive
9,CC(=O)Nc1ccc(C(=O)Nc2ccc(-c3nc4ccccc4[nH]3)cc2)cc1,inactive
10,CC1=C(C(=O)Nc2nc3ccccc3s2)C(c2nn(C)cc2Cl)N=C(Nc2nc3ccccc3o2)N1 (centres undefined),inactive
11,O=C(c1ccc2c(c1)ncn2-c1cccc(C(F)(F)F)c1)N1CCCCC1,inactive
12,CS(=O)(=O)c1ccc(C(=O)OCC(=O)N2CCC(c3ccccc3)CC2)cc1[N+](=O)[O-],inactive
13,O=C(Nc1ccc2c(c1)OCO2)Nc1nnc(-c2ccncc2)s1,inactive
14,c1nc(N2CCC(N3CCCC3)CC2)c2cc(-c3ccc4c(c3)OCO4)ccc2n1,inactive
15,Cc1cc2c(s1)c1cnn(Cc3ccccc3F)c(=O)c1n2Cc1ccccc1F,inactive
16,Cc1c(P(=S)(c2ccccc2)c2ccccc2)[n+]2ccccc2n1CCCCc1ccccc1,inactive
17,COc1cc(F)c(S(=O)(=O)N2CCCN(S(=O)(=O)c3cccc(N)c3)CC2)c(F)c1,inactive
18,NC(=O)c1c(NC(=O)C2CCCO2)sc2c1CCCC2 (centres undefined),inactive
19,Nc1cccc([S+](=O)([O-])N2CCCN([S+](=O)([O-])c3cccc(N)c3)CC2)c1,inactive
